In PubChem BioAssay AID1511 (Johns Hopkins Ion Channel Center, 2009):
The whole screen tested about 310,000 compounds, of which about 1,600 (0.52%) were called active.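 How the source made its calls: active means activation above the mean of controls blocked by dofetilide plus 5 SD; inactive means the rest.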 The entries come from a sample that favours actives as a whole. Square brackets hold non-standard residues; d marks the D form. Peptide text beside a SMILES is read from it. ξ: configuration not given here. ξM = CSCCC(N)C(=O)O

Biological target: Voltage-gated inwardly rectifying potassium channel KCNH2 (Homo sapiens) (UniProt Q12809)
Assay: compounds relieving dofetilide block of hERG – cell-based, CHO-hERG, FluxOR thallium flux, dofetilide IC70, primary screen (AID 1511);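 further: thallium influx through hERG after potassium depolarization seen as dye fluorescence rise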
Conditions: dofetilide IC70 present, at 10 µM, stronger effect = higher value

Chain of Voltage-gated inwardly rectifying potassium channel KCNH2 (Homo sapiens) (Q12809 whole entry, looked up): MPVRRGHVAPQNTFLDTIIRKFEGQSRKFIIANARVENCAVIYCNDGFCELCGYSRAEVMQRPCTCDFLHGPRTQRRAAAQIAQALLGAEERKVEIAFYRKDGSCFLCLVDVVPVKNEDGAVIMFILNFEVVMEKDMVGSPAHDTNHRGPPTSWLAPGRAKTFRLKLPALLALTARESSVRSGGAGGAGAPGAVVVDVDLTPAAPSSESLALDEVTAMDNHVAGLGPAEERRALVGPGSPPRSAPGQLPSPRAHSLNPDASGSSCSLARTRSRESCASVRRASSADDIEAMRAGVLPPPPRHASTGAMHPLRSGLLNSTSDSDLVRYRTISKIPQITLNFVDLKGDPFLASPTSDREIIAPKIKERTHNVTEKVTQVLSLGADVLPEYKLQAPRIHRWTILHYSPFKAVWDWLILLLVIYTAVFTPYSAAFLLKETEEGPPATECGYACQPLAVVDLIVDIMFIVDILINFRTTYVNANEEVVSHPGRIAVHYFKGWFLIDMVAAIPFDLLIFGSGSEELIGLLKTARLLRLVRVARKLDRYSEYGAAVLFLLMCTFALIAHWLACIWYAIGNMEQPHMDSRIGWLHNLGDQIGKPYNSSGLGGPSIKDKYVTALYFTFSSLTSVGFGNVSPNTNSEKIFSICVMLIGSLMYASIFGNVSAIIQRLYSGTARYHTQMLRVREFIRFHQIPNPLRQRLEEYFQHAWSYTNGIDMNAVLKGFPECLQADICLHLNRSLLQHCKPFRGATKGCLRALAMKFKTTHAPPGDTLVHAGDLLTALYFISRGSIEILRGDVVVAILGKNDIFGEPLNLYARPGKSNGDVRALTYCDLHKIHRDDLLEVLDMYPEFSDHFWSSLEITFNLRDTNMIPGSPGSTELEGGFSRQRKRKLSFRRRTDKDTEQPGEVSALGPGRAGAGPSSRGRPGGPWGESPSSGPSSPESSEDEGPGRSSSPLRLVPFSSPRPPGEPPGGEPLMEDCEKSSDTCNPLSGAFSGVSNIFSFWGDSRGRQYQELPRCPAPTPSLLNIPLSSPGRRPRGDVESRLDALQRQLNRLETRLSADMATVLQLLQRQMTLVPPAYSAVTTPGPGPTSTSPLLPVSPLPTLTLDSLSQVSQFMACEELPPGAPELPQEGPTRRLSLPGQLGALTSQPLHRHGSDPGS

| SMILES | activation (rescue from dofetilide block), less the hit threshold |
| --- | --- |
| Cc1cccc(NC(=S)NC(=O)c2ccc(Br)o2)c1 | 17.4% (active) |
| S=c1[nH]c(-c2cccs2)cn1-c1ccccc1 | 8.23% (active) |
| CCN1CCCC1CNC(=O)Cn1cnc2ccc(S(=O)(=O)N3CCC(C)CC3)cc2c1=O (stereo not given) | 7.23% (active) |
| CC1(C)Cc2c(sc(NC(=O)C(=O)N3CCOCC3)c2C#N)CO1 | -11.7% (inactive) |
| COc1ccc(CCNC(=O)C(=O)Nc2ccc3nc4n(c(=O)c3c2)CCCCC4)cc1OC | -11.8% (inactive) |
| CCOC(=O)c1cc(-c2ccc(Cl)s2)nc2c1c(C)nn2C | -9.55% (inactive) |
| CCN(CC)CCCNC(=O)c1c(O)c2cc(F)cc3c2n(c1=O)C(C)CC3 (stereo not given) | -2.1% (inactive) |
| O=C(N/N=C/c1cccnc1)c1cc2ccccc2cc1O | -0.07% (inactive) |
| Cc1cc([N+](=O)[O-])ccc1NC(=O)C1CCCO1 (stereo not given) | -1.96% (inactive) |
| CCCCOC(=O)NCN1C(=O)C2C3C=CC(C3)C2C1=O (stereo not given) | -3.35% (inactive) |
| CCCCn1c(N)c(N(CCOC)C(=O)c2sc3ccccc3c2Cl)c(=O)[nH]c1=O | -2.36% (inactive) |
| COC(=O)CNC(=O)C(CCSC)NC(C)=O (stereo not given) (Ac-[ξM]-Gly-OMe) | -1.31% (inactive) |
| O=C(/C=C/c1ccco1)NC(=S)N1CCCCC1 | -8.68% (inactive) |
| Cc1ccc(C)c(C(C)NC(=O)C2CCCO2)c1 (stereo not given) | -6.97% (inactive) |
| NS(=O)(=O)c1ccc(CNC(=O)c2ccc(Cl)cc2[N+](=O)[O-])cc1 | -2.96% (inactive) |
| CC(C)CNC(=S)NC(=O)c1ccc(Cl)cc1 | 7.52% (active) |
| O=C(NC(=S)NC1CCCCC1)c1ccc(Cl)cc1 | -1.76% (inactive) |
| O=C1c2ccccc2C(=O)N1Cc1cc(-c2ccccc2Cl)no1 | 11.4% (active) |
| Oc1ccc2ccccc2c1N=Nc1nccs1 | 29.7% (active) |
| COc1nc(NC2CCCCC2)nc(N2CCCCCC2)n1 | -7.83% (inactive) |
| COc1ccc(CC(=O)N2N=C(C)CC2(O)C(F)(F)F)cc1 (stereo not given) | -4.8% (inactive) |
| O=C(COC(=O)c1ccccc1NC(=O)c1ccco1)Nc1ccc2c(c1)OC(F)(F)O2 | -13.6% (inactive) |
| Cc1cc(O)c(C(=O)/C=C/c2c(F)c(F)c(F)c(F)c2F)c(=O)o1 | -23.3% (inactive) |
| Cc1cccc(Cn2cnc3c(N)c(C)c(C)cc32)c1 | -4.77% (inactive) |
| C[N+](C)(C)CCNC(=O)c1c(O)c2c([nH]c1=O)CCCC2 | 4.89% (active) |

| SMILES | activation (rescue from dofetilide block), less the hit threshold |
| --- | --- |
| S=C(Cc1ccc(Cl)cc1)N1CCOCC1 | -11.3% (inactive) |
| Clc1cccc(N=C2NN=C(c3ccc4c(c3)OCCO4)CS2)c1 | -12.5% (inactive) |
| NC(=O)Cc1ccc2c(c1)[nH]c1ccccc12 | -8.6% (inactive) |
| Cc1cc(O)c(C2(O)C(=O)Nc3ccccc32)cc1C (stereo not given) | -4.06% (inactive) |
| CC12c3ccccc3C(c3ccccc31)C1C(=O)N(Cc3cccnc3)C(=O)C12 (stereo not given) | -9.37% (inactive) |
| CCN(CC)C(=O)CSc1nnc(C2CCCCC2)o1 | -6.69% (inactive) |
| Cc1cc(C)c2c(n1)sc1c(=O)n(-c3ccccc3)c(=O)[nH]c12 | -5.76% (inactive) |
| O=c1[nH]c(/C=C\c2cccc(C(F)(F)F)c2)nc(O)c1[N+](=O)[O-] | -0.14% (inactive) |
| O=C(NNC(=S)NC1CCCCC1)c1ccccc1Cl | -19.3% (inactive) |
| CC1(C)Cc2cccc(OCC(N)=O)c2O1 | -3.71% (inactive) |
| Cn1c(SCC(=O)N2CCOCC2)nnc1-c1ccc(NC(=O)c2ccccc2F)cc1 | 6.37% (active) |
| Cc1nc(N2CCOCC2)sc1C(=O)NN | 4.6% (active) |
| Cc1ccc(S(=O)(=O)c2c[nH]c3ccc(C)cc3c2=O)cc1 | -9.36% (inactive) |
| Fc1ccc2nc(Nc3nc4c(s3)CCCC4)sc2c1 | 10.5% (active) |
| COCCN1C=C2C(=O)C(C)(OC(=O)C3CCCC3)C(=O)C=C2C=C1c1ccsc1 (stereo not given) | -7.58% (inactive) |
| NC(=O)COc1ccc(C23CC4CC(CC(C4)C2)C3)cc1 | -4.82% (inactive) |
| CC1CCN(S(=O)(=O)c2ccc3ncn(CC(=O)N(C)C4CCCCC4)c(=O)c3c2)CC1 | -5.76% (inactive) |
| Cc1ccc(NC(=O)C(CC(=O)O)C2CCCO2)c(C)c1 (stereo not given) | -3.96% (inactive) |
| COc1ccc2c(c1)OC(O)(C(F)(F)C(F)F)CC2=O (stereo not given) | -2.37% (inactive) |
| CS(=O)(=O)N(Cc1nc2sc3c(c2c(=O)[nH]1)CCCC3)C1CCCCC1 | -10.9% (inactive) |
| CCCCCN1CC(O)=C(c2nc(-c3ccc(Cl)cc3)cs2)C1=N | -8.57% (inactive) |
| OC1CN=C2Sc3ccccc3N2C1 (stereo not given) | 4.61% (active) |
| Oc1ccc(N=Nc2nccs2)c(O)c1 | -0.07% (inactive) |
| CCOC(=O)c1c(NC(=O)C2(C)Cc3ccccc3C(=O)O2)sc2c1CCCC2 (stereo not given) | -5.83% (inactive) |
| COCCCNC(=O)[C@H]1N2C(=O)c3ccccc3C2SC1(C)C (stereo not given in full) | -7.64% (inactive) |

| SMILES | activation (rescue from dofetilide block), less the hit threshold |
| --- | --- |
| N#Cc1c(N)nc2c(c1N)CC(C(F)(F)F)O2 (stereo not given) | -1.93% (inactive) |
| N/C(=N\OC(=O)CC1CCCCC1)c1ccccc1 | -5.76% (inactive) |
| Cc1ccc2nc(-c3ccncc3)cc(C(=O)Nc3ccncc3)c2c1 | -6.13% (inactive) |
| COc1ccc(Cl)cc1C(=O)NNC(=S)NC1CCCC1 | 5.84% (active) |
| CCc1ccc(CN(C)C(=O)CCc2nnc(-c3ccc(-c4ccccc4)cc3)o2)nc1 | -22.3% (inactive) |
| COc1ccc(-c2cn(-c3ccc(OC)cc3)c(=S)[nH]2)cc1 | -3.47% (inactive) |
| CCOC(=O)C1=C(C)Nc2sc(C(=O)c3ccc(Br)cc3)c(N)c2C1c1ccc(C(=O)OC)cc1 (stereo not given) | -8.23% (inactive) |
| CCCCCN1CC(O)=C(c2ccccc2)C1=N | 5.35% (active) |
| Cn1c(CC(=O)Nc2ccc(F)cc2)nnc1SCC(=O)NC1CCCCC1 | -1.47% (inactive) |
| COc1ccc(CN2CCOC2=O)cc1OC | -6.78% (inactive) |
| CCC1OC(c2ccc([N+](=O)[O-])cc2)=Nc2ccccc21 (stereo not given) | -15.1% (inactive) |
| O=C(CCc1ccccc1)NCCc1cccs1 | -5.64% (inactive) |
| COCCCn1c(Cc2csc(Nc3cccc(Cl)c3)n2)nnc1SCC(=O)OC1CCCCC1 | -9.88% (inactive) |
| CCNC(=S)Nc1ccc(OC(F)(F)F)cc1 | -17.9% (inactive) |
| CCOC(=O)/C=C/C(=O)OCC(=O)NC(c1ccccc1)c1ccccc1 | -0.47% (inactive) |
| CCC(=O)Nc1cccc(NC(=O)CSc2nnnn2C2CCCC2)c1 | -7.7% (inactive) |
| Cc1cccc(C(=O)NC(=S)N(C)C2CCCCC2)c1 | 11.6% (active) |
| CCOc1cc(CNn2c(C)nnc2SCC(=O)NC(C)(C)C)ccc1OCC(=O)NC(C)(C)C | -9.51% (inactive) |
| CCCN(CCC)S(=O)(=O)c1ccc(C(=O)NNC(=O)c2cc(OC)c(OC)c(OC)c2)cc1 | -5.35% (inactive) |
| CCCNC(=O)COc1coc(CN2CCN(Cc3ccccc3)CC2)cc1=O | -2.43% (inactive) |
| COc1ccc(CNS(=O)(=O)c2cc(-c3cc(C)no3)ccc2C(C)C)cc1 | -6.05% (inactive) |
| Cc1cccc(NC(=O)Cc2ccc(Br)cc2)n1 | -12.3% (inactive) |
| C=CCN1C=C2C(=O)C(C)(OC(=O)CCc3ccccc3)C(=O)C=C2C=C1c1ccc(C#N)cc1 (stereo not given) | -7.84% (inactive) |
| N#Cc1c(-c2ccccc2)cc(-c2ccccc2)nc1SCC(=O)O | -12.9% (inactive) |
| CCOC(=O)CCCN1CC(O)=C(c2nc3ccccc3s2)C1=N | -12% (inactive) |
